Screening results deposited in PubChem by National Center for Advancing Translational Sciences (NCATS).
Sampled rows, rich in hits. Any-hit rate of the full collection: about 5.4%.
VACV Venus inh: vaccinia inhibition (Venus reporter) | Vaccinia virus Venus reporter expression, fluorescence | Potency, µM (series often up to 36.5 µM), for the others: at the top dose activity change, negative = inhibition, most hits filed as inhibitors | actives 0.46% (n = 330,000); calls by dose curve; tested in A549 cells; note: nearly all actives have a fitted effect of over 30% in size
Marburg entry inh: inhibitors of Marburg virus binding or cell entry | Marburg virus pseudotyped entry inhibition, cell reporter | Potency, µM (top dose mostly 37.8 µM), for the others: at the highest dose activity change, negative = inhibition, most hits filed as inhibitors | actives 1.8% (n = 300,000); calls by dose curve; tested in HEK293 cells
Lassa entry inh: Lassa virus entry inhibition; Lassa virus pseudotype entry inhibition, cell reporter; Potency, µM (highest dose often 37.9 µM), inactives show top-dose activity change, negative = inhibition, hits mostly inhibitors; AID 540256; actives 1.2% (n = 300,000); calls by dose curve; tested in HEK293 cells; note: nearly all actives have a fitted effect of over 50% in size
FMDV inh: foot and mouth disease virus antiviral activity; actives 1.2% (n = 410,000); Potency, µM (doses to about 57.9 µM), inactives show top-dose activity change, negative = inhibition, usual class: inhibitors; FMDV antiviral cell-based qHTS; calls by dose curve; tested in HEK293T cells; note: read-out not given here; nearly all actives have a fitted effect of over 45% in size
Sm TGR block: inhibitors of Schistosoma mansoni thioredoxin glutathione reductase. purified TGR, DTNB reduction, TNB absorbance 405 nm. Potency, µM (doses to about 114 µM), without a hit: at the highest dose activity change, negative = inhibition, most hits filed as inhibitors. actives 3% (n = 360,000). AID 485364; active = well fitted inhibition curve with a large enough effect; inconclusive = small, poorly fitted or top-dose-only effect; inactive = no such curve, though single readings can be large or run the other way; note: nearly all actives have a fitted effect of over 60% in size
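First, TGR (20 nM dispensed) and NADPH were mixed with compound. Second, a 15 min room-temperature incubation followed. Third, further NADPH and then DTNB were added to start the reaction. Finally, TNB absorbance was monitored kinetically.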
VACV mCherry inh: vaccinia inhibition (mCherry reporter). actives 0.63% (n = 310,000). Potency, µM (highest dose often 36.5 µM), inactives show at the highest dose activity change, negative = inhibition, most hits filed as inhibitors. Vaccinia virus mCherry reporter infection, fluorescence; calls by dose curve; tested in A549 cells; note: nearly all actives have a fitted effect of over 35% in size
Active calls of the source: *; i = inactive; ? = inconclusive; / = not tested or not shown; [ ] = another dose, or the depositor's remark. % is set by controls: 0 for no effect and ±100 for the full control effect; potency is the fitted concentration of half-maximal effect.

SMILES | VACV Venus inh | Marburg entry inh | Lassa entry inh | FMDV inh | Sm TGR block | VACV mCherry inh
CCN(C(=O)COC(=O)c1cc(-c2ccc(C)o2)nc2ccccc12)C1CCS(=O)(=O)C1 (stereo not drawn) | -9% | -15%[46.1 µM] | ? | 16% | 25µM* | ?
Cc1ccc(Cl)cc1NC(=O)c1nnn(Cc2ccccc2)c1N | -29% | ? | -5%[46.1 µM] | -9% | -9% | i
CCN1C(=NCCc2cccnc2)N[C@H](CCc2ccccc2)[C@H](C(=O)OC)[C@H]1C | / | -16%[14.2 µM] | / | / | / | /
COc1cccc(CN2C(=O)C(C)N(C(=O)c3ccccc3)c3ccccc32)c1 (stereo not drawn) | -25% | 10µM* | ? | ? | 10% | -24%
COc1ccc(CNC(=O)C2CCN(c3nnc(C)c4c(C)n(-c5ccc(C)cc5)nc34)CC2)cc1 | -14% | / | -3%[46.1 µM] | -22% | -9% | -17%
O=C(NC(=S)Nc1cccc(O)c1)c1cncc(Br)c1 | -6% | 14%[46.1 µM] | -22% | 22% | / | -6%
O=C(Cc1ccc(Cl)cc1)NCC(c1cccs1)S(=O)(=O)c1ccc(F)cc1 (stereo not drawn) | -28% | / | ? | -12% | -17% | ?
O=C1c2ccccc2-c2onc3c(N4CCN(CCO)CC4)cc(N4CCN(C(=O)c5ccco5)CC4)c1c23 | 233% | ? | ? | 0% | 3.5µM* | ?
CCCCc1nc(NC[C@H]2CCCO2)c(C#N)c2c1COC(C)(C)C2 | / | -13% | / | / | / | /
COC(=O)C(NC(=O)c1ccccc1)c1ccccc1 (stereo not drawn) | / | 28% | -4% | 28% | -2% | /
CCCNC(=O)c1nnsc1S(=O)(=O)c1ccc(Cl)cc1 | 13µM* | ? | 2.8µM* | 32µM* | 0.32µM* | ?
S=c1[nH]nc(-c2cccs2)n1/N=C/c1cn(-c2ccccc2)nc1-c1cccs1 | -13% | ? | ? | 5% | 1% | -7%
CCC1OC23CCCCC2C(C#N)(C(=N)O3)C1(C#N)C#N (stereo not drawn) | -8% | 1% | 20% | 14µM* | ? | /
COc1ccc(/C=C2/C(=O)NC(=S)N(C3CC3)C2=O)cc1CN1C(=O)c2ccccc2C1=O | -7% | 9% | 2% | ? | 11µM* | -8%
O=C(CNS(=O)(=O)c1ccc(F)cc1)Nc1ccc(C(F)(F)F)cc1 | / | -4% | -14% | -29% | -3% | /
CCOC(=O)C1(Cc2cccc(Cl)c2)CCCN(C(=O)c2cccc(C)n2)C1 (stereo not drawn) | -13% | 7.1µM* | ? | -14% | 0% | -6%
O=C(NCc1ccco1)c1cccc(NC(=O)c2ccco2)c1 | / | ? | ? | 23% | 45µM* | /
COCCCNc1ncnc2sc(C(=O)N3CCCCC3)c(C)c12 | 0% | / | / | -7% | / | -9%
CCCCn1c(-c2ccc(Cl)c(Cl)c2)nc2cc3[nH]c(=O)c(C(C)C)nc3cc21 | -26% | / | / | -19% | 0% | ?
NC(CCc1ccccc1)c1csc(NC(=O)NCCc2ccccc2)n1 (stereo not drawn) | -16% | / | / | -18% | / | -12%
O=C(CCl)N(Cc1ccccc1)c1ccccc1 | / | 16µM* | ? | 22µM* | 5µM* | /
O=C(CCCN1CCC(O)(c2ccc(Cl)cc2)CC1)c1ccc(F)cc1 | -18% | 10µM* | ? | -16% | -12% | -2%
O=C(Oc1c(CN2CCOCC2)cc(Cl)c2cccnc12)c1ccccc1 | ? | ? | ? | -29% | -15% | ?
CC(C)COc1nc2ccccc2nc1[C@H](C#N)C(=O)NC1CCCCC1 | / | -1% | / | / | / | /
COC(=O)c1ccccc1NC(=O)NCc1ccco1 | -10% | 17% | -19%[14.3 µM] | 33% | 7% | -15%
SMILES | VACV Venus inh | Marburg entry inh | Lassa entry inh | FMDV inh | Sm TGR block | VACV mCherry inh
CN(c1cccc(Cl)c1)S(=O)(=O)c1cccc(C(=O)Nc2ccc3c(c2)CCC3)c1 | -25% | 2.2µM* | ? | -11% | 7% | -10%
Cc1occc1C(=O)N/N=C/c1c(O)ccc2ccccc12 | ? | 3.5µM* | ? | 53% | -17% | 1.8µM*
CCOC(=O)c1c(C)oc2c1c1c(c3ccccc32)OCN(Cc2ccccn2)C1 | -13% | 1% | ? | -6% | 0.35µM* | -18%[1.46 µM]
S=C(NCCc1ccncc1)Nc1cccc2ccccc12 | -1% | -4%[46.1 µM] | 14% | 12% | 14µM* | -1%
CCN(CC)S(=O)(=O)c1ccc(-c2nnc(SCC(=O)N3c4ccccc4CC3C)o2)cc1 (stereo not drawn) | ? | -14% | ? | 0% | -6% | 0.63µM*
O=C(C1CCN(c2ncnc3c2nc2n3CCCCC2)CC1)N1CCN(c2ccc(Cl)cc2)CC1 | -7% | / | 13%[46.1 µM] | -4% | -8% | i
COc1ccc(OCCN(C)Cc2c(O)ccc3ccccc23)cc1 | 10% | -6%[46.1 µM] | 16%[46.1 µM] | -12% | 1.1µM* | ?
NC(=O)COc1ccc(/C=C2\C(=O)ON=C2c2ccccc2)cc1 | -7% | ? | 23% | 25µM* | ? | -10%
CCOC(=O)c1ccc(N2C(=O)c3n[nH]c(-c4ccco4)c3C2c2ccccc2OC)cc1 (stereo not drawn) | -30% | ? | ? | 22µM* | -3% | ?
O=c1[nH]c(=O)n([C@H]2C[C@H](O)[C@@H](CO)O2)cc1F | ? | ? | 0.29µM* | -16% | ? | ?
Cc1cccc(N2CCN(c3nc4ccc(C(=O)c5ccccc5)cc4n4cnnc34)CC2C)c1 (stereo not drawn) | -8% | / | ? | -14% | 4% | -10%
COc1ccc2[nH]c(=O)c(CN(Cc3nnnn3Cc3ccco3)C3CCCCC3)cc2c1 | 3% | -12% | -13% | -10% | 56µM* | -18%
CCOC(=O)c1ccccc1NC(=O)Nc1cc2c(cc1N1CCCC1)n(C)c(=O)n2C | -28% | -47%[46.1 µM] | 0%[46.1 µM] | -8% | -9% | -18%
COc1ccc(/C=C/C(=O)Nc2ccc(C(C)=O)cc2)cc1S(=O)(=O)N1CCOCC1 | -8% | / | / | -14% | / | i
O=C(O)[C@@H](O)c1ccco1 | / | -11% | / | / | / | /
COc1ccccc1CN1CC(C(=O)N(C)Cc2ccc(C)o2)CCC1=O (stereo not drawn) | / | / | / | 17% | 20µM* | /
Nc1c(N(Cc2ccco2)C(=O)c2cccc(Cl)c2)c(=O)[nH]c(=O)n1Cc1ccccc1 | / | / | / | -14% | 40µM* | /
